Screens from PubChem.
mHTT-CaM PPI inh – mHTT-calmodulin interaction abrogation; P42858; AlphaScreen His-mHTT/GST-CaM binding, luminescence; inhibition, % at 15 µM; 3.6% of 190,000 active;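 note: 0% = both proteins with DMSO and 100% = one protein alone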
Target sequence (P42858 whole entry, looked up, stated change not applied): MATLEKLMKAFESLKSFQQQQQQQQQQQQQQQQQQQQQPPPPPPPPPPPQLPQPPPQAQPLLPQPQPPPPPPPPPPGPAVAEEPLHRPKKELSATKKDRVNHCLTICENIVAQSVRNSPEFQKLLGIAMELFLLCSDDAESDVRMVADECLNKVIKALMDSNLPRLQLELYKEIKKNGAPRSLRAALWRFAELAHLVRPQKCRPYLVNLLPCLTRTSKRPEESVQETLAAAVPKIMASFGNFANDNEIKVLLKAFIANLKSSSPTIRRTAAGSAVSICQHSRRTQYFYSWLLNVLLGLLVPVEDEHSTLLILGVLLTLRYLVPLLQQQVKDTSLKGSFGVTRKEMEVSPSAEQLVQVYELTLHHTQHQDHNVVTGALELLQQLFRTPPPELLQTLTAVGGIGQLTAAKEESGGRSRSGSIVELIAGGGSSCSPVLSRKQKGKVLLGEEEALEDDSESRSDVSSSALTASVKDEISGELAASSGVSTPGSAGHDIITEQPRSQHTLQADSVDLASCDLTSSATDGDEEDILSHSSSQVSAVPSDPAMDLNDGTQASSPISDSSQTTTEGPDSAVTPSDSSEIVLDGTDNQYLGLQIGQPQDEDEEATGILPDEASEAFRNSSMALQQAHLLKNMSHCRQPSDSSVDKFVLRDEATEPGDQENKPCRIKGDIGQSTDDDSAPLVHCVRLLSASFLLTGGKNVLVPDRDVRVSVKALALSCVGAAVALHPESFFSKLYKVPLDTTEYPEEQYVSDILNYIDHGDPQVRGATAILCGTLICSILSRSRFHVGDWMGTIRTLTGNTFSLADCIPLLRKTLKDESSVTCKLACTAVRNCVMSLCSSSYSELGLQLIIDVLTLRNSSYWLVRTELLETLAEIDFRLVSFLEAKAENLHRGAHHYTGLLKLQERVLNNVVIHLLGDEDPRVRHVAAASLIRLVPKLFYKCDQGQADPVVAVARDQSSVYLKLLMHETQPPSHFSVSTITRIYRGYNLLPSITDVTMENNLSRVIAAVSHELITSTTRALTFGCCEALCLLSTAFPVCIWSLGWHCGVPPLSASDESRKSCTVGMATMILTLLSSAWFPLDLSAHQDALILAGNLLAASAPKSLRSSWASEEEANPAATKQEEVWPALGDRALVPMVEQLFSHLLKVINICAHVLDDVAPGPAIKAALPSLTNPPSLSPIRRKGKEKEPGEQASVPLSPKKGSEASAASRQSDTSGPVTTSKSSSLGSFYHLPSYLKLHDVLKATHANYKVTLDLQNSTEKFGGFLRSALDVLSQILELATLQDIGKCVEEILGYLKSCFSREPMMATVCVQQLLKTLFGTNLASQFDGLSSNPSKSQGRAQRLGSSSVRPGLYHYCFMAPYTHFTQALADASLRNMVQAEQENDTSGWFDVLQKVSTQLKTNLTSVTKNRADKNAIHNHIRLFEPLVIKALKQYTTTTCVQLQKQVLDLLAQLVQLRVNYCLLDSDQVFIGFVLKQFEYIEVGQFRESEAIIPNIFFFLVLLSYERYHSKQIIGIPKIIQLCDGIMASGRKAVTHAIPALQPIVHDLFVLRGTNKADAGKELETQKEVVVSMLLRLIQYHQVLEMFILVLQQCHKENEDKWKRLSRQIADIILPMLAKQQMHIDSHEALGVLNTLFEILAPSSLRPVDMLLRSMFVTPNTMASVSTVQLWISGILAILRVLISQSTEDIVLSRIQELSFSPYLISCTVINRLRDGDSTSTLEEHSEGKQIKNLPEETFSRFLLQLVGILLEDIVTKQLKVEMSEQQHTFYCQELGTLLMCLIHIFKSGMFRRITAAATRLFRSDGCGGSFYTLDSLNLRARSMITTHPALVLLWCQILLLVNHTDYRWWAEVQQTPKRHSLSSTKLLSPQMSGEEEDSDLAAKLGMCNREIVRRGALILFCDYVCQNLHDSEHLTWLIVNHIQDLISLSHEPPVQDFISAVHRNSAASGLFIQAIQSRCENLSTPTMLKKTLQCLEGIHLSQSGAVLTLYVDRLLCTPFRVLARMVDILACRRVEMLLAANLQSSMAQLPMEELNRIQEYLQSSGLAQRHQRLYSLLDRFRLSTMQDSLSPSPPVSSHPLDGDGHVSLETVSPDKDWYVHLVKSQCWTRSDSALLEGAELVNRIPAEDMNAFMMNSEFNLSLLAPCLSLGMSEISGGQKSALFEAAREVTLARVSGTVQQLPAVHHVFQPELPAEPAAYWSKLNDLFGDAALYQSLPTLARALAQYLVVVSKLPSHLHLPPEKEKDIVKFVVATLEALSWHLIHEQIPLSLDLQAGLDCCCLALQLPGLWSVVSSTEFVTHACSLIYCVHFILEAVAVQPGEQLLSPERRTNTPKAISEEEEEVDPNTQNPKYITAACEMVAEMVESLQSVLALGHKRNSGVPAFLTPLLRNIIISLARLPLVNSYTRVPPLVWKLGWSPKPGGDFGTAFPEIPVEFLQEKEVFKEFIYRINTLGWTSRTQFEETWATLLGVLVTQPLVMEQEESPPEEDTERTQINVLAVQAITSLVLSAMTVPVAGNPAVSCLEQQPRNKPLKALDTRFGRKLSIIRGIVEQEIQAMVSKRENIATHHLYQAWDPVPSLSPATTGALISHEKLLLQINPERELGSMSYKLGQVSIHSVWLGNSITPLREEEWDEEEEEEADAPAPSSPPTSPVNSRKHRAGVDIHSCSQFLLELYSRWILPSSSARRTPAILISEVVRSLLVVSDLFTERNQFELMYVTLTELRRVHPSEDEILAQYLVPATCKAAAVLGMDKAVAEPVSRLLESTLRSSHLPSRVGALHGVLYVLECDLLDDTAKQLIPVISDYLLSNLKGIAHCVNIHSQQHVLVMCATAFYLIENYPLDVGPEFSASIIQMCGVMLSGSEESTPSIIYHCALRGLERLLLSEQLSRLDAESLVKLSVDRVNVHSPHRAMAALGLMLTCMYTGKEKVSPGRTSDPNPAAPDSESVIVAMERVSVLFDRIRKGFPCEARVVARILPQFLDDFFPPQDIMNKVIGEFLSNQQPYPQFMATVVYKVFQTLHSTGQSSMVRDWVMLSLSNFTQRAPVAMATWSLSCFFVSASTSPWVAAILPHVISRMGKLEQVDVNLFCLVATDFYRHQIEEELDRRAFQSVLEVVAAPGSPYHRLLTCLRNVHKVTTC
Pf apPOL block – Pf-apPOL DNA polymerase inhibition. Recombinant Pf-apPOL, molecular beacon fluorescence, 1.5 h. inhibition, % at 10 µM. 0.25% of 210,000 active. AID 1794808
Active calls of the source: *; nt = no result shown; ! = repeats disagree. An excerpt weighted towards active compounds, which were near 3.5% of everything screened. Cut-off read from the data, not from the text of the source: active = inhibition above about 50%; inactive = the rest.

SMILES	mHTT-CaM PPI inh	Pf apPOL block
COc1ccc(OC)c(-c2c(C)c3cc(OC(=O)N(C)C)ccc3oc2=O)c1	8.2	-1.7
COc1ccc2c(c1)C1(CCN(C(=O)COc3ccc(Cl)cc3)C1)C(=O)N2 (configuration not stated)	3.1	-5.0
Cc1nc(C(=O)NC2CCCC2)c(C)n1C1CCN(C)CC1	9.6	-8.3
CC12CN3CC(C)(CN(C1)C3c1cccs1)C2=O (configuration not stated)	-4.0	-1.2
COc1ccc(-c2c(C)oc3cc(OC(=O)N(C)C)ccc3c2=O)cc1OC	-0.6	-9.2
O=C1OC(c2cncc(Br)c2)=N/C1=C\c1ccc(Cl)cc1	4.0	-6.2
CCOc1ccc(/C=C/[N+](=O)[O-])cc1	18.8	-1.0
O=c1ccsn1-c1cccc(Cl)c1F	nt	93.1*
COc1ccc(N2CCN(Cc3ccc(Cl)c(Cl)c3)CC2)cc1	65.0*	-5.0
COc1ccc2c(c1)C1(CCN(C(=O)Nc3cccc(C)c3)C1)C(=O)N2 (configuration not stated)	7.6	-5.3
COc1cccc(-n2c(/C=C/c3cccc([N+](=O)[O-])c3)nc3ccccc3c2=O)c1	26.5	-1.0
CN(C)c1ccc(CN2CC=C(c3ccc(F)cc3)CC2)cc1	51.7*	3.0
COc1ccc(N2CCN(Cc3ccc(Cl)cc3Cl)CC2)cc1	61.0*	-5.4
Cc1ccc(C2SCC(=O)Nc3c2c(=O)[nH]n3C2CCCC2)cc1 (configuration not stated)	-0.3	-0.5
Fc1nc(N2CCNCC2)c(F)c(Sc2ccc(Cl)cc2)c1F	96.3*	nt
COC(=O)c1ccc(CCl)s1	100.0*	nt
O=C1CC(=O)N(c2cccc(Cl)c2Cl)C(=O)N1	3.0	-7.1
O=S(=O)(F)c1ccc(C2=CC(c3ccccc3)n3ncnc3N2)cc1 (configuration not stated)	100.0*	-5.1
O=[N+]([O-])c1ccc(N2CCOCC2)c2nonc12	nt	-84.2
COc1ccc2c(c1)C1(CCN(C(=O)c3cccc(N(C)C)c3)C1)C(=O)N2 (configuration not stated)	27.3	-2.0
COc1cc(/C=C/[N+](=O)[O-])cc(I)c1OCc1ccccc1	3.7	-3.9
COc1ccc(N2CCN(Cc3ccc(Cl)cc3)CC2)cc1	34.5	-5.5
O=[N+]([O-])c1cc2nonc2c2n[nH]nc12	10.3	nt
O=[N+]([O-])c1ccc(CNCCc2ccc3c(c2)OCO3)cc1	11.4	4.5
COc1ccc(CCNC2CC3CCC2C3)cc1 (configuration not stated)	-8.6	6.1
SMILES	mHTT-CaM PPI inh	Pf apPOL block
N#Cc1cnn2c(C(F)(F)F)cc(-c3ccc(Br)cc3)nc12	-3.0	-7.4
Clc1ccc(CN2CCN(c3ccccc3)CC2)c(Cl)c1	25.8	-3.4
CC(C)c1c(C(=O)O)nnn1Cc1ccc(Cl)cc1	-8.1	1.3
Nc1ccc([N+](=O)[O-])c2nonc12	53.2*	nt
CC1N=C(c2ccccc2)c2ccccc2N(CC(=O)Nc2cccc(Cl)c2)C1=O (configuration not stated)	22.0	-11.2
S=C(SSC(=S)N1CCCCC1)N1CCCCC1	51.2*	nt
Nc1cc2nc3ccccc3nc2cc1N	19.1	nt
O=C1c2ccccc2-c2c3c(cc4ccnc1c24)OCO3	nt	77.0*
COc1ccc(-n2c(/C=C/c3ccc(O)c(OC)c3)nc3ccccc3c2=O)cc1	10.1	-3.8
O=[N+]([O-])c1c(Br)c([N+](=O)[O-])c2n[nH]nc2c1Br	88.0*	-4.2
O=C(Cc1ccc(Cl)cc1)N1CCCN(C2CCN(CC3CC3)C2=O)CC1 (configuration not stated)	18.0	-2.4
Cc1nn(CC(=O)Nc2ccc(Cl)cc2C(=O)c2ccccc2)c(C)c1[N+](=O)[O-]	6.0	12.8
c1cnc2nc(N3CCNCC3)oc2c1	-2.8	nt
COc1cc(/C=C/[N+](=O)[O-])c(OC)cc1C	24.8	-3.8
CN(C)c1ccc(CN2CCN(c3ccc(F)cc3)CC2)cc1	37.6	-3.9
